Screens deposited in PubChem by The Scripps Research Institute Molecular Screening Center.
NCOA2 inhibitor: inhibition of GAL4-SRC2 driven luciferase reporter, primary screen, SRC2 inhibitor project, cell-based, luminescence. Nuclear receptor coactivator 2 (Homo sapiens), Q15596. HEK293 GAL4-SRC2 luciferase reporter. inhibition, % at 9 µM. 0.17% of 370,000 active. AID 651957, 2012;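 active means inhibition above the mean inhibition of all tested compounds plus 3 SD, set per campaign, cut at about 52% in these data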;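 further: 0% = DMSO treated cells and 100% = cells given Gossypol at 36 µM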
LRH-1 inv ag: LRH-1 (NR5A2) inverse agonists, primary screen, cell-based, luminescence, HEK293T, StAR-luciferase reporter | Nuclear receptor subfamily 5 group A member 2 (Homo sapiens), O00482 | LRH-1 transfected, 24 h | inhibition, % at 3.6 µM | 0.13% of 360,000 active | AID 602396, 2012;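 active means inhibition above the mean inhibition of all tested compounds plus 3 SD, cut at about 73% in these data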;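 further: 0% = DMSO wells and 100% = reporter-only cells lacking LRH-1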
GalR3 antag: GalR3 antagonists in HEK293 cells, primary screen, cell-based, fluorescence readout | HEK293 GalR3-CNG cAMP membrane potential fluorescence; galR3 body fused to GalR1 C-terminus | 0.44% of 360,000 active | AID 651719, 2012 | inhibition, % at 3 µM;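 active means inhibition above the screen-wide average plus 3 SD, cut at about 13% in these data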;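 further: forskolin and galanin both at EC90 stimulate the cells; cAMP rise reported by CNG channel membrane potential dye signal; 0% = forskolin plus galanin with DMSO and 100% = forskolin alone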
NR2F2 inh: NR2F2 transcriptional activity inhibitors, primary screen, cell-based, luciferase reporter, HEK293T, luminescence; COUP transcription factor 2 (Homo sapiens), P24468; HEK293T NGFI-A luciferase reporter; inhibition, % at 8.6 µM; 0.7% of 370,000 active;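 active means inhibition above a per-plate cutoff, mean inhibition of test wells between control levels plus 3 SD, cut at about 38% in these data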;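 further: cells cotransfected with COUP-TFII expression vector driving the NGFI-A reporter; 0% = median of COUP-TF2 test wells and 100% = reporter-only cells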
NCOA3 inh: SRC3 coactivator transcriptional activity inhibitors, primary screen, cell-based, luminescence; inhibition, % at 3.6 µM; 0.17% of 360,000 active; Nuclear receptor coactivator 3 (Homo sapiens), Q9Y6Q9; HEK293 GAL4-SRC3 luciferase reporter;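 active means inhibition above a per-campaign cutoff, the mean of all compounds plus 3 SD, cut at about 60% in these data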;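 further: 0% = DMSO-treated cells and 100% = gossypol-treated cells at 36 µM; higher means less SRC3-driven luciferase light from the GAL4 reporter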
NCOA1 inh: SRC1 coactivator transcriptional activity inhibitors, primary screen, cell-based, luminescence | HEK293 GAL4-SRC1 luciferase reporter | AID 588354, 2011 | inhibition, % at 3.6 µM | 0.12% of 360,000 active | Nuclear receptor coactivator 1 (Homo sapiens), Q15788;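 active means inhibition above the campaign mean plus 3 SD, with each screening campaign given its own cutoff, cut at about 60% in these data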;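 further: 0% = DMSO treated cells and 100% = gossypol at 36 µM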
GalR3 antag conf: GalR3 antagonist hit confirmation, cell-based, fluorescence, triplicate | HEK293 GalR3 CNG cAMP biosensor, membrane potential fluorescence; galR3 fused to GalR1 carboxy tail; challenged with forskolin and galanin at EC90 | shares compounds with GalR3 antag | 59% of 1,600 active | inhibition, % at 3 µM | AID 652245, 2013;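 active means inhibition above the primary screen's cutoff, the mean inhibition of all screened compounds plus 3 SD, cut at about 13% in these data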;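 further: 0% = forskolin plus galanin and 100% = forskolin alone with DMSO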
HEK-CNG parental: nonspecific cAMP agonists in parental HEK-CNG cells, counter-screen for GalR3 antagonist project, cell-based, fluorescence, high throughput; shares compounds with GalR3 antag; HEK293-CNG parental cells, cAMP membrane potential fluorescence; normalised: DMSO wells 0%, forskolin wells 100%; activation, % at 3 µM; 10% of 1,600 active; AID 652268, 2013; in the data active means activation above about 1.3%
Gal4-VP16 ctr: Gal4-VP16 luciferase reporter inhibitors, counter-screen for COUP-TFII antagonist project, cell-based, luminescence, HEK293; 25% of 2,500 active; AID 687007, 2013; inhibition, % at 8.5 µM; shares compounds with NR2F2 inh; in the data active means inhibition above about 13%
COUP-TFII conf: NR2F2 transcriptional activity inhibitors, confirmation, cell-based, luciferase reporter, HEK293, triplicate. shares compounds with NR2F2 inh. HEK293 NGFI-A luciferase reporter, luminescence. inhibition, % at 8.5 µM. 45% of 2,500 active;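 active means mean inhibition over three repeats above a set limit taken from the earlier primary screen, cut at about 38% in these data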;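 further: 100% = cells given the luciferase reporter alone without the COUP-TF2 vector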
The depositor's hits bear a star; ! = not active in a repeat. An excerpt weighted towards active compounds, which were near 1.1% of everything screened.

What do the screens show for `COCCCn1c(=O)c2sccc2n2c(CCCC(=O)NCC3CCCO3)nnc12` (configuration not stated)?
NCOA2 inhibitor: -12; LRH-1 inv ag: -7; GalR3 antag: 14*; NR2F2 inh: 8; NCOA3 inh: -2; NCOA1 inh: -1; GalR3 antag conf: 9; HEK-CNG parental: 0

What do the screens show for `Fc1ccc(-c2nc3c4ccccc4ccn3c2Cc2ccccc2C(F)(F)F)cc1`?
LRH-1 inv ag: -15; NCOA3 inh: -18; NCOA1 inh: -13

Results for CC(C)Oc1ncnc2c1[nH]c1ccccc12 ?
NCOA2 inhibitor: 2; LRH-1 inv ag: 16; GalR3 antag: 19*; NR2F2 inh: 38*; NCOA3 inh: -12; NCOA1 inh: -9; GalR3 antag conf: 6; HEK-CNG parental: 0; Gal4-VP16 ctr: -53; COUP-TFII conf: 25

What do the screens show for `CN(C)S(=O)(=O)N1CCC(Oc2cccc(C(=O)NC3CCCCC3)c2)CC1`?
NCOA2 inhibitor: 36; LRH-1 inv ag: 18; GalR3 antag: 14*; NR2F2 inh: 57*; NCOA3 inh: 15; NCOA1 inh: 34; GalR3 antag conf: 62*; HEK-CNG parental: 0; Gal4-VP16 ctr: -4; COUP-TFII conf: 40*

What do the screens show for `O=C(NC1=N[C@@]2(C=C3CCCCC3n3c(=O)n(-c4ccccc4)c(=O)n32)[C@H](Cc2ccccc2)N1Cc1ccccc1)c1ccccc1` (some centres not stated)?
NCOA2 inhibitor: 4; NR2F2 inh: -8

How did COc1ccc(NC(=O)Cn2nc(C(=O)O)c3ccccc3c2=O)cc1Cl do in these assays?
NCOA2 inhibitor: -10; LRH-1 inv ag: 10; GalR3 antag: 13*; NR2F2 inh: -4; NCOA3 inh: 3; NCOA1 inh: -14; GalR3 antag conf: 2; HEK-CNG parental: 0

What do the screens show for `Cc1ccccc1Cn1c(C)nc2ccccc21`?
NCOA2 inhibitor: 35; LRH-1 inv ag: 37; GalR3 antag: 60*; NR2F2 inh: 47*; NCOA3 inh: 24; NCOA1 inh: 31; GalR3 antag conf: 103*; HEK-CNG parental: 0; Gal4-VP16 ctr: 3; COUP-TFII conf: 46*

How did OCCOCCn1c(C(CO)Nc2nc(-c3ccc(Cl)cc3)cs2)nc2ccccc21 (configuration not stated) do in these assays?
NCOA2 inhibitor: -2; LRH-1 inv ag: -15; GalR3 antag: 0; NR2F2 inh: 10; NCOA3 inh: -8; NCOA1 inh: -17

What do the screens show for `COc1ccc(CCC(=O)OCC(=O)Nc2sccc2C(N)=O)cc1`?
NCOA2 inhibitor: -10; LRH-1 inv ag: 1; GalR3 antag: -5; NR2F2 inh: 14; NCOA3 inh: -15; NCOA1 inh: -18

How did COc1ccc(CCNc2c(C)c(C)nc3ncnn23)cc1 do in these assays?
NCOA2 inhibitor: 16; LRH-1 inv ag: 44; GalR3 antag: 90*; NR2F2 inh: 66*; NCOA3 inh: 27; NCOA1 inh: 31; GalR3 antag conf: 90*; HEK-CNG parental: 0; Gal4-VP16 ctr: -2; COUP-TFII conf: 52*

How did COc1ccc(-c2cn(-c3ccccc3)c3[n+]2CCS3)cc1 do in these assays?
NCOA2 inhibitor: 14; LRH-1 inv ag: 44; GalR3 antag: 16*!; NR2F2 inh: 50*; NCOA3 inh: 34; NCOA1 inh: 22; GalR3 antag conf: 0; HEK-CNG parental: 0; Gal4-VP16 ctr: 4; COUP-TFII conf: 34

What do the screens show for `CN(c1ccc(C(=O)Nc2ccc(S(=O)(=O)N3CCCC3)cc2)cc1)S(C)(=O)=O`?
NCOA2 inhibitor: 30; LRH-1 inv ag: 29; GalR3 antag: 94*; NR2F2 inh: 47*; NCOA3 inh: 25; NCOA1 inh: 5; GalR3 antag conf: 95*; HEK-CNG parental: 0; Gal4-VP16 ctr: -3; COUP-TFII conf: 11

Results for Cc1ccccc1-c1nnn(CC(=O)Nc2ccc3c(c2)OCO3)n1 ?
NCOA2 inhibitor: -1; LRH-1 inv ag: -11; GalR3 antag: -7; NR2F2 inh: -10; NCOA3 inh: 5; NCOA1 inh: 5

How did CCn1c(C)cs/c1=N\S(=O)(=O)c1ccccc1 do in these assays?
NCOA2 inhibitor: -11; LRH-1 inv ag: 0; GalR3 antag: -7; NR2F2 inh: 5; NCOA3 inh: -9; NCOA1 inh: 1

What do the screens show for `COc1cccc(S(=O)(=O)NCc2ccc(C(=O)Nc3ccc(Cl)c(Cl)c3)cc2)c1`?
NCOA2 inhibitor: -7; LRH-1 inv ag: 13; GalR3 antag: 17*; NR2F2 inh: 64*; NCOA3 inh: -11; NCOA1 inh: 9; GalR3 antag conf: 55*; HEK-CNG parental: -2; Gal4-VP16 ctr: -9; COUP-TFII conf: 23

How did CO[C@H]([C@H](C)/C=C/N(C)C=O)[C@@H](C)C(=O)CC[C@H](C)[C@H](O)[C@H](C)[C@H]1OC(=O)/C=C/C(C)=C/C[C@H](O)C[C@@H]2C=CC[C@@H](C[C@H](OC)[C@@]3(CO3)[C@@H](OC)C[C@@H](OC)[C@@H]1C)O2 do in these assays?
NR2F2 inh: 6

What do the screens show for `CCCCCCCCCC[n+]1cccc2c3ccccc3ccc21`?
NCOA2 inhibitor: 44; LRH-1 inv ag: 90*; GalR3 antag: 50*; NR2F2 inh: 83*; NCOA3 inh: 82*; NCOA1 inh: 58; GalR3 antag conf: 51*; HEK-CNG parental: 8.2*; Gal4-VP16 ctr: 20*; COUP-TFII conf: 82*

What do the screens show for `O=C(CN1C(=O)CCC1=O)c1ccc(-c2ccccc2)cc1`?
NCOA2 inhibitor: -5; LRH-1 inv ag: -19; GalR3 antag: -4; NR2F2 inh: 10; NCOA3 inh: -17; NCOA1 inh: -24
